From article PMC6212790, “How bacterial xenogeneic silencer rok distinguishes foreign from self DNA in its resident genome”
In all, about 33,000 sequences were measured (“e-score”: median about -0.037, highest 2% from about 0.34 on). The sample holds the highest values, similar sequences and a random draw of the others, so the mix is not that of the screen.

target: T1, GST-Rok (full length) (Bacillus subtilis subsp. subtilis str. …, UniProt O34857 1-191); experiment: protein binding microarray; Rok is a gene silencer of Bacillus subtilis; high values mean tight binding; details: protein: recombinant; tags: GST (pTH5325, pDEST15-Magic modified); dsDNA, one strand shown
T1 sequence: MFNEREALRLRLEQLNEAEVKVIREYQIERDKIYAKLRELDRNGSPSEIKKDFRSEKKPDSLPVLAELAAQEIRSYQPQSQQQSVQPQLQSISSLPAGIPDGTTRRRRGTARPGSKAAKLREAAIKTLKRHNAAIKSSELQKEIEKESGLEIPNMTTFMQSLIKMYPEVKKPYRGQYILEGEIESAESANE
Method in brief: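 Every oligonucleotide joins a 25-mer constant primer to a 35-mer variable part drawn from a de Bruijn sequence of order 10, so each non-palindromic 8-mer appears at least 32 times and each palindromic 8-mer 16 times. The preference for every 8-mer is reported as a unitless, rank-based enrichment score (E-score). This score spans 0.5 for the most favored 8-mer to −0.5 for the most disfavored.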

Q: Which binding signal does the source give for ACAAACTA here?
A: 0.383 E-score

Q: For GAAACCGA, which binding signal is on record?
A: -0.119 E-score

Q: With CTAATTTA as the sequence, how does the binding signal read?
A: 0.286 E-score

Q: With CGCGGTTA as the sequence, how does the binding signal read?
A: -0.0283 E-score

Q: With GATAGTCA as the sequence, how does the binding signal read?
A: 0.0302 E-score

Q: AACGACGA was tested. Which binding signal did it give?
A: 0.183 E-score

Q: CTAAAGAG was tested. Which binding signal did it give?
A: 0.00604 E-score

Q: CACTACAG was tested. Which binding signal did it give?
A: -0.0355 E-score

Q: With AAATAGCA as the sequence, how does the binding signal read?
A: 0.0964 E-score

Q: How did the binding signal turn out when TACTACTA was run?
A: 0.428 E-score

Q: For CTTCATAC, which binding signal is on record?
A: 0.0169 E-score

Q: For ACTATAGT, which binding signal is on record?
A: 0.409 E-score

Q: How did the binding signal turn out when TAAAAATA was run?
A: 0.369 E-score

Q: How did the binding signal turn out when TACCGAAA was run?
A: 0.225 E-score

Q: How did the binding signal turn out when TACAAGTA was run?
A: 0.288 E-score

Q: How did the binding signal turn out when GGCTGTAC was run?
A: -0.102 E-score

Q: For ACTAGTTC, which binding signal is on record?
A: 0.329 E-score

Q: For ACGCTTGC, which binding signal is on record?
A: -0.1 E-score

Q: How did the binding signal turn out when CTATTATC was run?
A: 0.214 E-score

Q: Which binding signal does the source give for AAGCTTGT here?
A: 0.0413 E-score

Q: How did the binding signal turn out when GTAGTTTA was run?
A: 0.382 E-score

Q: CTTATTTA was tested. Which binding signal did it give?
A: 0.148 E-score

Q: Which binding signal does the source give for ATAAGAGA here?
A: -0.0183 E-score

Q: AGCGACAG was tested. Which binding signal did it give?
A: -0.152 E-score

Q: How did the binding signal turn out when AAAGAAAG was run?
A: 0.132 E-score

Q: For CTCACTCA, which binding signal is on record?
A: 0.0449 E-score

Q: With GAACTACC as the sequence, how does the binding signal read?
A: 0.338 E-score

Q: For GGTTAGTA, which binding signal is on record?
A: 0.0365 E-score

Q: Which binding signal does the source give for ATGGCTTA here?
A: 0.0565 E-score

Q: Which binding signal does the source give for TAAATTCA here?
A: 0.217 E-score

Q: For CCTAGATA, which binding signal is on record?
A: 0.101 E-score

Q: For ATATTTTC, which binding signal is on record?
A: 0.326 E-score

Q: With GAAAACTA as the sequence, how does the binding signal read?
A: 0.346 E-score

Q: How did the binding signal turn out when TAGTACTA was run?
A: 0.44 E-score

Q: For TATGGGCA, which binding signal is on record?
A: -0.0796 E-score

Q: How did the binding signal turn out when AGTAATCG was run?
A: 0.0386 E-score

Q: With AGGCTTCG as the sequence, how does the binding signal read?
A: -0.0947 E-score

Q: CACAAATG was tested. Which binding signal did it give?
A: -0.0865 E-score

Q: With TAGGTAGA as the sequence, how does the binding signal read?
A: 0.361 E-score

Q: For AATATAAA, which binding signal is on record?
A: 0.266 E-score

Q: How did the binding signal turn out when CGCTCTGA was run?
A: -0.0888 E-score

Q: With AGTAAATA as the sequence, how does the binding signal read?
A: 0.387 E-score

Q: With GACTTATA as the sequence, how does the binding signal read?
A: 0.257 E-score

Q: Which binding signal does the source give for AAACCAAA here?
A: -0.0651 E-score

Q: Which binding signal does the source give for AACCGCCC here?
A: -0.131 E-score

Q: How did the binding signal turn out when AGCGTGGG was run?
A: -0.179 E-score

Q: For CCTATATA, which binding signal is on record?
A: 0.123 E-score

Q: For AAATAGCC, which binding signal is on record?
A: 0.046 E-score

Q: With CATACTAG as the sequence, how does the binding signal read?
A: 0.312 E-score

Q: Which binding signal does the source give for CTAATCGA here?
A: 0.122 E-score

Q: How did the binding signal turn out when CGACGAGA was run?
A: -0.0756 E-score

Q: For ATTCGAAG, which binding signal is on record?
A: 0.09 E-score

Q: AGCTACAC was tested. Which binding signal did it give?
A: 0.191 E-score

Q: Which binding signal does the source give for AAATAGCT here?
A: 0.379 E-score

Q: ATAATACC was tested. Which binding signal did it give?
A: 0.174 E-score

Q: How did the binding signal turn out when TGACTACA was run?
A: 0.197 E-score

Q: How did the binding signal turn out when CAAGTAGA was run?
A: 0.286 E-score

Q: Which binding signal does the source give for CATAATAA here?
A: 0.252 E-score

Q: For CAGCTGGA, which binding signal is on record?
A: -0.0564 E-score

Q: With AAGTACTC as the sequence, how does the binding signal read?
A: 0.165 E-score

Q: For CAATTATA, which binding signal is on record?
A: 0.363 E-score

Q: How did the binding signal turn out when ACTTCGGA was run?
A: -0.0792 E-score

Q: How did the binding signal turn out when GCGGTAGC was run?
A: 0.0476 E-score

Q: For ATGATAGG, which binding signal is on record?
A: 0.0932 E-score

Q: AGGTGAGC was tested. Which binding signal did it give?
A: -0.0616 E-score

Q: For ACGTTCAA, which binding signal is on record?
A: -0.0397 E-score

Q: Which binding signal does the source give for ATACTACG here?
A: 0.339 E-score

Q: For GCTAGTTA, which binding signal is on record?
A: 0.337 E-score

Q: With GAAGAAAA as the sequence, how does the binding signal read?
A: -0.0942 E-score

Q: CTTCACAA was tested. Which binding signal did it give?
A: 0.035 E-score

Q: How did the binding signal turn out when AAACGTCT was run?
A: -0.171 E-score

Q: With CTTGTATA as the sequence, how does the binding signal read?
A: 0.219 E-score

Q: With GATGAACC as the sequence, how does the binding signal read?
A: -0.136 E-score

Q: For ATGATAGA, which binding signal is on record?
A: 0.342 E-score

Q: How did the binding signal turn out when GAGTTTGA was run?
A: -0.199 E-score

Q: Which binding signal does the source give for GTGGTAAA here?
A: 0.192 E-score

Q: GATATATC was tested. Which binding signal did it give?
A: 0.39 E-score

Q: For CATACCGC, which binding signal is on record?
A: -0.0931 E-score

Q: For GCTAGTGA, which binding signal is on record?
A: 0.0873 E-score

Q: How did the binding signal turn out when TAATAGGA was run?
A: 0.202 E-score

Q: Which binding signal does the source give for AATAGATC here?
A: 0.14 E-score

Q: CACTACCG was tested. Which binding signal did it give?
A: 0.0654 E-score

Q: For CAAATCTA, which binding signal is on record?
A: 0.377 E-score

Q: How did the binding signal turn out when CCTATGCC was run?
A: -0.0371 E-score

Q: How did the binding signal turn out when AATACTGT was run?
A: 0.171 E-score

Q: Which binding signal does the source give for ACCTACAA here?
A: 0.265 E-score

Q: With CTATATTC as the sequence, how does the binding signal read?
A: 0.353 E-score

Q: For ATACAAAT, which binding signal is on record?
A: 0.32 E-score
